From PubChem BioAssay AID1159580 (chemical genetic matrix, 2015)
The whole screen tested about 5,500 compounds, of which about 2,000 (36%) were called active. Another 18% or so got no clear call; they are omitted. Cut-off read from the data, not from the text of the source: active = normalized growth mostly below about 0.91 (no sharp cut-off); inconclusive = no clear call, values can overlap the other calls; inactive = mostly above about 0.92. Some of the results follow.

Test: chemical genetic growth profiling, strain panel (AID 1159580);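 note: tested at 20 µM; growth read once vehicle control cultures reached saturation at 30 °C; 1 = growth at the plate median or of vehicle wells; lower values mean less growth of the strain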
Conditions: growth OD

Measured: normalized growth

CCOC(=O)OC(C)OC(=O)C1N2C(=O)C(NC(=O)[C@H](N)c3ccccc3)C2SC1(C)C (stereo not given in full)
inactive: S. cerevisiae deletion strains, locus YJR075W, strain HOC1, active compounds read low 0.966 | S. cerevisiae deletion strains, locus YKL009W, strain mrt4, active compounds read low 0.946 | S. cerevisiae deletion strains, locus YKL068W, active compounds read low 0.98 | S. cerevisiae deletion strains, locus YKL085W, strain MDH1 (second series), active compounds read low 0.989 | S. cerevisiae deletion strains, locus YKL085W, strain MDH1, active compounds read low 0.989 | S. cerevisiae deletion strains, locus YKL160W, strain elf1, active compounds read low 0.966 | S. cerevisiae deletion strains, locus YKL190W, strain CNB1, active compounds read low 0.975 | S. cerevisiae deletion strains, locus YKR001C, strain vps1, active compounds read low 0.98 | S. cerevisiae deletion strains, locus YKR026C, strain gcn3, active compounds read low 1.01 | S. cerevisiae deletion strains, locus YKR091W, strain srl3, active compounds read low 0.977 | S. cerevisiae deletion strains, locus YLL001W, strain dnm1, active compounds read low 0.96 | S. cerevisiae deletion strains, locus YLL026W, active compounds read low 0.998 | S. cerevisiae deletion strains, locus YLL041C, strain sdh2, active compounds read low 0.983 | S. cerevisiae deletion strains, locus YLR027C, strain aat2, active compounds read low 0.984 | S. cerevisiae deletion strains, locus YLR039C, strain RIC1, active compounds read low 0.991 | S. cerevisiae deletion strains, locus YLR058C, strain SHM2, active compounds read low 0.963 | S. cerevisiae deletion strains, locus YLR102C, strain apc9, active compounds read low 0.987 | S. cerevisiae deletion strains, locus YLR113W, strain HOG1, active compounds read low 0.966 | S. cerevisiae deletion strains, locus YLR221C, strain rsa3, active compounds read low 0.999 | S. cerevisiae deletion strains, locus YLR258W, strain gsy2, active compounds read low 1 | S. cerevisiae deletion strains, locus YLR262C, strain YPT6 (second series), active compounds read low 0.982 | S. cerevisiae deletion strains, locus YLR262C, strain YPT6, active compounds read low 0.964 | S. cerevisiae deletion strains, locus YLR268W, strain sec22, active compounds read low 0.988 | S. cerevisiae deletion strains, locus YLR320W, strain mms22, active compounds read low 0.96 | S. cerevisiae deletion strains, locus YLR330W, strain CHS5, active compounds read low 0.992 | S. cerevisiae deletion strains, locus YLR342W, strain FKS1 (second series), active compounds read low 1.11 | S. cerevisiae deletion strains, locus YLR342W, strain FKS1, active compounds read low 0.976 | S. cerevisiae deletion strains, locus YLR357W, strain rsc2, active compounds read low 0.961 | S. cerevisiae deletion strains, locus YLR370C, strain arc18, active compounds read low 0.982 | S. cerevisiae deletion strains, locus YLR371W, strain rom2, active compounds read low 0.999 | S. cerevisiae deletion strains, locus YLR384C, strain iki3, active compounds read low 0.974 | S. cerevisiae deletion strains, locus YLR418C, strain cdc73, active compounds read low 0.978 | S. cerevisiae deletion strains, locus YML016C, strain PPZ1, active compounds read low 0.986 | S. cerevisiae deletion strains, locus YML032C, strain rad52, active compounds read low 0.962 | S. cerevisiae deletion strains, locus YML120C, strain ndi1, active compounds read low 0.974 | S. cerevisiae deletion strains, locus YML124C, strain tub3, active compounds read low 0.987 | S. cerevisiae deletion strains, locus YMR058W, strain fet3, active compounds read low 0.977 | S. cerevisiae deletion strains, locus YMR078C, strain ctf18, active compounds read low 0.994 | S. cerevisiae deletion strains, locus YMR125W, strain sto1, active compounds read low 0.99 | S. cerevisiae deletion strains, locus YMR129W, active compounds read low 0.992 | S. cerevisiae deletion strains, locus YMR205C, strain PFK2, active compounds read low 0.966 | S. cerevisiae deletion strains, locus YMR223W, strain ubp8, active compounds read low 0.986 | S. cerevisiae deletion strains, locus YMR231W, strain pep5, active compounds read low 0.998 | S. cerevisiae deletion strains, locus YMR263W, strain SAP30, active compounds read low 0.967 | S. cerevisiae deletion strains, locus YMR307W, strain GAS1, active compounds read low 1.04 | S. cerevisiae deletion strains, locus YNL067W, strain RPL9B, active compounds read low 0.945 | S. cerevisiae deletion strains, locus YNL071W, strain lat1, active compounds read low 0.998 | S. cerevisiae deletion strains, locus YNL153C, strain GIM3, active compounds read low 0.932 | S. cerevisiae deletion strains, locus YNL183C, strain NPR1, active compounds read low 0.947 | S. cerevisiae deletion strains, locus YNL209W, strain ssb2, active compounds read low 0.989 | S. cerevisiae deletion strains, locus YNL233W, strain BNI4, active compounds read low 0.97 | S. cerevisiae deletion strains, locus YNL248C, strain rpa49, active compounds read low 0.985 | S. cerevisiae deletion strains, locus YNL250W, strain rad50, active compounds read low 0.968 | S. cerevisiae deletion strains, locus YNL271C, strain bni1, active compounds read low 0.986 | S. cerevisiae deletion strains, locus YNL298W, strain CLA4, active compounds read low 0.982 | S. cerevisiae deletion strains, locus YNL307C, strain MCK1, active compounds read low 0.995 | S. cerevisiae deletion strains, locus YNL322C, strain KRE1 (second series), active compounds read low 0.968 | S. cerevisiae deletion strains, locus YNL322C, strain KRE1, active compounds read low 0.985 | S. cerevisiae deletion strains, locus YNR049C, strain mso1, active compounds read low 0.976 | S. cerevisiae deletion strains, locus YNR052C, strain pop2, active compounds read low 0.987 | S. cerevisiae deletion strains, locus YOL006C, strain TOP1, active compounds read low 0.825 | S. cerevisiae deletion strains, locus YOL012C, strain htz1 0.766 | S. cerevisiae deletion strains, locus YOL147C, strain pex11, active compounds read low 0.993 | S. cerevisiae deletion strains, locus YOR001W, strain rrp6, active compounds read low 1.01 | S. cerevisiae deletion strains, locus YOR061W, strain CKA2, active compounds read low 0.949 | S. cerevisiae deletion strains, locus YOR069W, strain VPS5, active compounds read low 0.992 | S. cerevisiae deletion strains, locus YOR070C, strain gyp1, active compounds read low 0.993 | S. cerevisiae deletion strains, locus YOR080W, strain dia2, active compounds read low 0.975 | S. cerevisiae deletion strains, locus YOR083W, strain WHI5, active compounds read low 0.967 | S. cerevisiae deletion strains, locus YOR106W, strain vam3, active compounds read low 0.952 | S. cerevisiae deletion strains, locus YOR136W, strain idh2, active compounds read low 0.974 | S. cerevisiae deletion strains, locus YOR144C, strain elg1, active compounds read low 0.987 | S. cerevisiae deletion strains, locus YOR184W, strain ser1, active compounds read low 0.985 | S. cerevisiae deletion strains, locus YOR231W, strain MKK1, active compounds read low 0.978 | S. cerevisiae deletion strains, locus YOR265W, strain rbl2, active compounds read low 0.993 | S. cerevisiae deletion strains, locus YOR270C, strain vph1, active compounds read low 0.92 | S. cerevisiae deletion strains, locus YOR290C, strain snf2, active compounds read low 0.985 | S. cerevisiae deletion strains, locus YOR316C, strain cot1, active compounds read low 0.976 | S. cerevisiae deletion strains, locus YPL051W, strain arl3, active compounds read low 0.99 | S. cerevisiae deletion strains, locus YPL055C, strain LGE1, active compounds read low 0.881 | S. cerevisiae deletion strains, locus YPL078C, strain atp4, active compounds read low 0.971 | S. cerevisiae deletion strains, locus YPL106C, strain sse1, active compounds read low 0.955 | S. cerevisiae deletion strains, locus YPL240C, strain hsp82, active compounds read low 1 | S. cerevisiae deletion strains, locus YPL256C, strain CLN2, active compounds read low 0.978 | S. cerevisiae deletion strains, locus YPR119W, strain clb2, active compounds read low 0.983 | S. cerevisiae deletion strains, locus YPR141C, strain kar3, active compounds read low 0.978 | S. cerevisiae deletion strains, locus YPR163C, strain tif3, active compounds read low 0.984 | S. cerevisiae deletion strains, locus YPR167C, strain met16, active compounds read low 0.996 | S. cerevisiae deletion strains, strain wtn01, active compounds read low 0.992 | S. cerevisiae strains, strain wild type, active compounds read low 0.98
